The source made the active and inactive calls.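 How the source made its calls: active means GFP response above 150% of the DMSO level; inconclusive means fewer than 70 events counted for a yeast strain; inactive means the rest.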
Assay: TOR pathway CIT2 reporter hit retest – S. cerevisiae, GFP fusion, cherry picks, mother/daughter gates, confirmation (AID 2274)
Conditions: S. cerevisiae CIT2-GFP strain, flow cytometry, 3 h; at 10 µM; active compounds read high

GFP response, % of DMSO, inactive:
CCc1nnc(NC(=O)c2nc(S(=O)(=O)Cc3cccc(C)c3)ncc2Cl)s1 99.3%
O=C(NCc1ccc2c(c1)OCO2)c1nc(S(=O)(=O)Cc2ccccc2)ncc1Cl 99.3%
COc1ccccc1-c1noc(-c2cc(OC)c(OC)c(OC)c2)n1 99.1%
N#C/C(=C\c1c(N2CCCCC2)nc2ccccn2c1=O)C(=O)NCc1ccco1 99.3%
COc1cc(NC(=O)c2ccc(Br)cc2)ccc1NC(=O)c1cc2ccccc2o1 96.5%
CCOC(=O)CS(=O)(=O)c1nc(-c2ccc(F)cc2)cc(C(F)(F)F)n1 116%
CC[n+]1c(/C=C/c2ccc(N(C)C)cc2)ccc2ccccc21 97.3%
CCOc1cc(/C=N/Nc2nc(C)cc(=O)[nH]2)ccc1O 106%
Cc1ccc(/C=C/C(=O)c2ccccc(=O)c2O)c(C)c1 103%
COc1ccc(-c2ccc(S(=O)(=O)N3CCOCC3)cc2)cc1 100%
CCNC(=O)c1ccccc1-c1nc(-c2ccccc2Cl)no1 98.6%
O=C(OCC(=O)N1CCN(C(=O)c2ccco2)CC1)c1cc(-c2ccccc2)nc2ccccc12 134%
Cc1nnc(NC(=O)c2ccc(S(=O)(=O)N3CCCCCC3)cc2)o1 100%
NC(N)=N/N=C/c1ccc(OCc2ccc(Cl)cc2Cl)cc1 85.5%
Cc1noc(/C=C/c2cccnc2)c1[N+](=O)[O-] 92.6%
NC(=O)c1ccccc1OCC(=O)c1ccc(Cl)cc1 100%

Reference: PubChem BioAssay
